This is a sample that favours compounds with a hit; in the whole collection about 32% have one here.
CYP2C19 activ – human CYP2C19 activators, primary screen, biochemical, luminescence | Cytochrome P450 2C19 (Homo sapiens), P33261 | recombinant CYP2C19, luciferin-H EGE luminescence; hits give high values; 0 = fully inhibited enzyme, 1 = untreated enzyme | activation factor at 5 µM | 96,000 tested, under 10 active;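 active = activation factor of at least 2 at 5 µM in the primary screen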;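 note: 0 = wells with 2.5 mM tranylcypromine and 1 = vehicle-only wells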
PostGolgi ctrl – growth inhibition of yeast control strain, primary screen, counter-screen for post-Golgi transport modulator project; efflux-deficient yeast background strain, growth absorbance A615, 16 h; AID 738, 2007; inhibition, % at 10 µM; hit rate 5% among 98,000
CYP2C19 inhib – blockers of cytochrome P450 2C19 activity – biochemical, luminescence, ADME assay, primary screen | P33261 | CYP2C19 Supersomes, luciferin-H EGE luminescence, 30 min | inhibition, % at 5 µM | hit rate 21% among 96,000;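 active = CYP2C19 inhibition above a set limit at 5 µM in the primary screen, cut at about 50% in these data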;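 note: plate controls were negative control wells for no effect and 2.5 mM tranylcypromine positive control for full effect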
CYP2C9 act – human CYP2C9 activators, primary screen, biochemical, luminescence; Cytochrome P450 2C9 (Homo sapiens), P11712; recombinant CYP2C9, luciferin-H conversion; hits give high values; factor 1 = untreated enzyme, 0 = blocked; activation factor at 5 µM; hit rate 1.4% among 96,000;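 active = activation factor of 2 or more for CYP2C9 at a 5 µM dose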;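 note: 0 = sulfaphenazole-blocked wells and 1 = vehicle-only wells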
Target sequence (P11712 whole entry, looked up): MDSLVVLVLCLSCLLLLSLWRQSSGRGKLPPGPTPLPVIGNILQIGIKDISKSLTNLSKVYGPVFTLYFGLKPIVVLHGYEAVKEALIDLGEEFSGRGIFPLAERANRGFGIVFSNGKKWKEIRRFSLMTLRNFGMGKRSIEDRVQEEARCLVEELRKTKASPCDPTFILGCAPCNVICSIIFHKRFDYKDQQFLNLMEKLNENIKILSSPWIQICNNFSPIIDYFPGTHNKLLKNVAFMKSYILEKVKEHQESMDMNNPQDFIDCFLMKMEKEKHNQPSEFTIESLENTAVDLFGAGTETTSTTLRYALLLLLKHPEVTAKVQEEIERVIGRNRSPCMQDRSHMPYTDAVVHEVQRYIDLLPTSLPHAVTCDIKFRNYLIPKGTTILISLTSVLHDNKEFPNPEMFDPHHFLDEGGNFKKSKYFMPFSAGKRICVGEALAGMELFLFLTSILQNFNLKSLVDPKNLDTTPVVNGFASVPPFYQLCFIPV
CYP2C9 inh – blockers of cytochrome P450 2C9 activity – biochemical, luminescence, ADME assay, primary screen; CYP2C9 Supersomes, luciferin-H conversion; inhibition, % at 5 µM; hit rate 20% among 96,000; AID 777, 2007;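 active = blocking of liver enzyme CYP2C9 beyond about 50% at 5 µM, limit read from the data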
PostGolgi yeast – phenotypic screen on post-Golgi transport, primary screen. post-Golgi transport phenotypic cell assay. inhibition, % at 10 µM. AID 739, 2007. hit rate 0.9% among 98,000;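 note: yeast cells grown in 1536-well plates; yeast grown about 18 h at 30C before absorbance read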
Active calls of the source: *; x = no result shown. Cut-off read from the data, not from the text of the source, unless noted: active = inhibition above about 30%; inactive = the rest.

SMILES	CYP2C19 activ	PostGolgi ctrl	CYP2C19 inhib	CYP2C9 act	CYP2C9 inh	PostGolgi yeast
Cn1c(=O)c2c(nc(CN3CCN(Cc4ccccc4)CC3)n2Cc2ccc(Cl)cc2)n(C)c1=O	0.7	7.4	32.9	0.5	50.8*	-16.7
CCOC(=O)c1ccccc1-n1c(C)cc(C2N=C(N)Nc3nc4ccccc4n32)c1C (stereo not given)	0.7	6.5	28.9	0.7	33.6	1.9
CCCC(=O)c1c[nH]c(C(=O)NCCCN2CCOCC2)c1	1.1	-5.5	-12.8	1.2	-15.9	9.2
OC(CSc1ccccc1Cl)CN1CCN(c2ccc(F)cc2)CC1 (stereo not given)	0.7	31.1*	31.7	1.1	-9.0	27.8
COc1ccc(N2CCN(Cc3nc(N)nc(N4CCCc5ccccc54)n3)CC2)cc1	0.6	-1.0	37.7	1	3.0	-8.0
CCOC(=O)c1ccc2nc3c(cc2c1)CCS3	1	1.8	3.7	0.5	46.6	1.4
CCOC(=O)c1[nH]c2ccc(OC)cc2c1NC(=O)OC	1	3.9	-0.4	1.1	-6.8	23.7
O=C(NCSc1ccncn1)c1ccccc1	0.6	-3.4	37.0	1	3.0	3.1
CCOC(=O)c1c(C)nc2c(c1C)/C(=N/O)CC(C)(C)C2	0.4	2.7	64.0*	0.5	54.1*	10.0
Cc1nc(Nc2ccc(S(N)(=O)=O)cc2)oc1C	1.1	3.1	-11.3	1	0.0	7.9
CCS(=O)(=O)Nc1ccc(C(=O)OC)cc1	0.4	17.0	63.6*	0.3	69.0*	-1.8
O=C(CSc1nc2ccccc2n1CC(=O)N1CCCC1)Nc1nccs1	0.7	-5.6	27.7	0.6	36.5	3.2
Cc1ccc(C)c(N2CCN(S(=O)(=O)c3ccc4c(c3)OCCO4)CC2)c1	0.2	21.7	81.0*	0.1	89.6*	-3.6
CS(=O)(=O)N(CC(=O)Nc1cccc(Cl)c1Cl)c1ccccc1	0.7	-1.3	30.1	0.2	78.3*	-4.2
COC(=O)c1ccc(CSc2nc3ccc(C)cc3[nH]2)o1	0.1	7.8	93.3*	0.2	82.7*	-10.0
Cc1nn2c3c(cnc2c1-c1ccccc1)C(=O)CC(c1ccco1)C3 (stereo not given)	1.1	17.2	-7.7	0.7	26.6	-0.6
COc1ccc(O)c(-c2cc(C(F)(F)C(F)F)nc(-c3ccccc3)n2)c1	1	5.6	-0.4	0.8	17.6	1.1
CN(C)c1nc(N)nc(CSc2n[nH]c(-c3ccccc3)n2)n1	0.6	20.9	39.3	0.6	44.5	22.6
COc1ccc(S(=O)(=O)NCc2ccco2)cc1-c1nnc2c3ccccc3c(C)nn12	0.9	2.7	14.2	0.9	14.3	13.5
CC(=O)N(c1ccc2oc(=O)sc2c1)S(=O)(=O)c1ccccc1	0.4	7.7	64.7*	0.9	14.3	-1.9
Cc1ccccc1-n1c(SCC(N)=O)nc2sc(-c3ccccc3)cc2c1=O	0.4	4.2	62.7*	0.2	84.1*	-1.8
CCOc1cc(C(=O)NCCOC)ccc1OC	1	8.3	1.9	1	-3.2	26.9
c1ccc(CCc2nc(-c3ccccn3)no2)cc1	0.5	4.9	54.8*	0.9	5.9	6.7
CCOC(=O)c1nnc(-c2cccs2)nc1Oc1ccccc1C(=O)OC	0.2	9.0	83.0*	0.1	94.9*	20.3
Cc1nc(SC(C(=O)c2ccccc2)c2ccccc2)n[nH]1 (stereo not given)	0.2	3.2	78.1*	0.5	48.9	7.7
SMILES	CYP2C19 activ	PostGolgi ctrl	CYP2C19 inhib	CYP2C9 act	CYP2C9 inh	PostGolgi yeast
CCn1c(SCC(=O)N2CCN(c3ccccc3)CC2)nc2c(c1=O)SC(C)C2 (stereo not given)	x	7.8	x	x	x	4.3
Cc1ccc(S(=O)(=O)N2CCCCC2C(=O)N2CCN(C)CC2)cc1 (stereo not given)	1	7.1	1.0	0.8	17.9	5.1
Cn1c(=O)c2c(nc(CN3CCC(C(N)=O)CC3)n2Cc2c(Cl)cccc2Cl)n(C)c1=O	0.8	-1.5	18.9	0.3	67.7*	11.3
CC1CN(C(=O)Nc2ccc3snnc3c2)c2ccccc21 (stereo not given)	0.3	30.1*	70.6*	0.2	81.3*	-0.6
CNC(=O)CN(c1ccc(F)cc1)S(=O)(=O)c1cc(C)ccc1OC	0.2	3.5	81.6*	0.2	80.2*	11.4
O=C(Nc1sc2c(c1C(=O)NCC1CCCO1)CCCC2)c1cccs1 (stereo not given)	1.1	68.3*	-7.1	0.7	29.3	86.5*
Cc1nc(COC(=O)c2c(C)nn(-c3ccccc3)c2C)cs1	0.5	8.7	47.3	0.3	69.0*	11.7
CCOc1cc(CNC2CCCC2)cc(Cl)c1OCc1ccccc1	0.2	4.2	76.1*	0.8	16.7	3.0
COc1ccc(N(CC(=O)NCc2ccc3c(c2)OCO3)S(=O)(=O)c2c(C)nn(C)c2C)cc1	0.1	11.2	87.0*	0.8	15.6	10.8
Cc1nc(/N=C\N(C)C)sc1C(=O)Nc1ccccc1	0.9	-1.6	14.5	0.9	9.8	-6.5
Cc1ccc(CNC(=O)c2ccc([N+](=O)[O-])o2)cc1	0.8	13.6	15.1	0.9	6.2	0.2
CCC(=O)N(Cc1ccc(C)cc1)Cc1cc2cc3c(cc2[nH]c1=O)OCO3	0.9	-1.6	8.7	0.7	31.1	16.7
CC1(C)Cc2c(cnn2-c2ccccc2)C(=O)/C1=N\NC(=O)c1ccccc1N	1.1	0.3	-13.1	1.2	-16.6	7.3
O=S(=O)(/N=C/c1c(O)ccc2ccccc12)c1cccs1	0.8	-9.2	15.4	0.8	16.7	-1.6
O=C(O)C1CCCCC1C(=O)NCCc1cccc(Cl)c1 (stereo not given)	0.7	5.4	30.3	0.7	26.5	-1.6
CC(=O)C1=C(C)NC(SCC(=O)c2ccc(Cl)cc2)=C(C#N)C1c1ccco1 (stereo not given)	0	26.3	100.1*	0	97.2*	-2.5
O=C(CCS(=O)(=O)c1ccccc1)Nc1nc2c(s1)COc1ccccc1-2	0.3	2.7	65.3*	0.6	38.0	-0.2
CCCCNC(=O)CCNS(=O)(=O)c1ccc(Br)cc1	0.8	3.4	19.0	2.7*	-166.3	-8.0
COc1cccc(OC)c1OCCN(C)C	0.9	-3.5	6.9	1	2.5	-2.1
N#Cc1nc(-c2cccs2)oc1N1CCN(Cc2ccccc2)CC1	0.8	14.5	19.3	1.2	-17.1	2.4
C=CCNC(=S)NNC(=O)c1ccc(OC(C)C)cc1	0.9	5.4	13.6	1	4.1	-8.2
COC(=O)c1ccc(C(=O)OC)c(NC(=O)COC(=O)C23CC4CC(CC(O)(C4)C2)C3)c1	0.9	7.7	13.1	0.4	57.5*	1.3
